From PubChem BioAssay (NCATS)
Results filed as inconclusive are left out. The source made the active and inactive calls. Unless noted, the call rests on the fitted dose curve; in most records, active means well fitted curve in the direction sought with a large enough effect; inconclusive means small, poorly fitted or top-dose-only effect, or another doubt; inactive means no such curve, though single readings can be large; an effect the other way counts as inactive or inconclusive.

Assays:
[1] = High Content Imaging Cell-Based qHTS for Inhibitors of the mTORC1 Signaling Pathway in MEF Cells (AID 2667);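 further: Tsc2-/- p53-/- MEFs stably re-expressing wild-type Tsc2 exposed 24 h; series mostly up to about 38 µM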
Summary of the method: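 Read-out is the share of phospho-rpS6-positive cells per well, from Hoechst-normalized Alexa-488 Ser235/236 staining imaged on IN Cell. Cells: WT Tsc2-expressing Tsc2-/-, p53-/- MEFs exposed to compound for 24 hrs.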

[2] = Validation screen for small molecules that induce DNA re-replication in MCF 10A normal breast cells (AID 463097); further: nearly all actives have a fitted effect of over 60% in size
Summary of the method: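 Read-out is Hoechst total nuclear intensity by fluorescence scanning imager, flagging increased high-DNA-content nuclei. Compounds were incubated with MCF 10A cells for 48 hr (37 C, 5% CO2) before 40 min staining.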

[3] = target: Ubiquitin carboxyl-terminal hydrolase 2 (Homo sapiens) (UniProt O75604); test: qHTS Validation Assay for Inhibitors of Ubiquitin-specific Protease USP2a Using CHOP2 as the Reporter (AID 463106)
Summary of the method: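 Fluorescence read-out at Ex 485nm/Em 531nm after 60min RT, following addition of 25nM Ub-CHOP2 plus 25nM reporter substrate to USP2 core (10nM) pretreated 30min with compound. Data normalized to NEM full inhibition; concentration-response curves fitted.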

[4] = target: DNA polymerase III PolC-type (Bacillus subtilis (strain 168)) (UniProt P13267); test: qHTS Validation Assay for the Inhibitors of DNA Replication in Gram-Positive Bacteria (AID 485295);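 further: reconstituted holoenzyme with PolC plus beta clamp SSB and primase; PicoGreen fluorescence of double-stranded DNA made on primed circular M13 template; series mostly up to about 57 µM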
Summary of the method: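 Double-stranded DNA product detected by PicoGreen fluorescence after EDTA quench. Compound incubated with B. subtilis holoenzyme (PolC, beta subunit, SSB, primase) before substrate addition; primed replication of M13Gori with dNTPs and NTPs at room temperature; DMSO defines 0% inhibition.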

[5] = target: Tumor susceptibility gene 101 protein (Homo sapiens) (UniProt Q99816); test: qHTS Validation Assay for Iinhibitors of HIV-1 Budding by Blocking the Interaction of PTAP/TSG101 (AID 485342; calls by dose curve)
Summary of the method: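 Fluorescence polarization of 50 nM FITC-PTAP peptide bound to 10 uM Tsg101 binding domain was read after 20 min room-temperature incubation with compounds, in 10 mM HEPES pH 7.5, 0.15 M NaCl, 0.01% Tween 20.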

[6] = qHTS Validation Assay to Find Inhibitors of Chronic Active B-Cell Receptor Signaling (AID 485345; active means well fitted curve in the direction sought with a large enough effect in the main read-out, with a control signal flat, not every such curve was filed as active)
Summary of the method: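 TMD8 ABC-DLBCL cells stably carrying doxycycline-inducible IkappaBalpha–green luciferase fusion plus unfused red luciferase; compounds 46 uM to 3 nM, 4 h at 37C with doxycycline. Corrected green/red luminescence ratio normalized to 10 uM MG-132 and basal cell wells; curves fitted.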

[7] = target: Beta-2 adrenergic receptor (Homo sapiens) (UniProt P07550); test: qHTS validation assay of beta-arrestin-biased ligands of beta2-adrenergic receptor (AID 485366)
Summary of the method: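 Screening used a titration range of up to 46 microM in a beta-arrestin recruitment Tango luciferase assay. Cells in 1% FBS medium were treated 18 hr at 37 degrees C, and luminescence was normalized to %Activity.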

[8] = target: Thioredoxin reductase 1, cytoplasmic (Rattus norvegicus) (UniProt O89049); test: qHTS Assay for Substrates of Mammalian Selenoprotein Thioredoxin Reductase 1 (TrxR1) (AID 488772);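 further: series mostly up to about 57 µM; a drop in NADPH fluorescence below the no-compound background marks a TrxR1 substrate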
Summary of the method: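 In this dual-purpose format, potential substrates are identified from the first fluorescence read after selenite addition, not from the 8-minute delta. Rat enzyme is preincubated with NADPH and then with compound at ~22 deg C.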

[9] = target: Thioredoxin reductase 1, cytoplasmic (Rattus norvegicus) (UniProt O89049); test: qHTS Assay for Inhibitors of Mammalian Selenoprotein Thioredoxin Reductase 1 (TrxR1) (AID 488773); details: Potency: inhibition;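 further: drop in NADPH fluorescence over an 8 min run after selenite addition; series mostly up to about 57 µM; nearly all actives have a fitted effect of over 40% in size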
Summary of the method: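 Inhibition is scored from the loss of NADPH fluorescence between first and last reads of an 8-min kinetic run. Selenite (400 uM) was the substrate, added after 15 min compound preincubation at room temperature.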

[10] = target: Flap endonuclease 1 (Homo sapiens) (UniProt P39748); test: qHTS Validation Assay for the Inhibitors of Human Flap endonuclease 1 (FEN1) (AID 488816)
Summary of the method: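 Enzyme reagent 10 nM; cpds pinned; 15 min RT preinc.; substrate 50 nM final; reads t=0 and 15 min; no-enzyme buffer wells as neg. control; normalized data, 4-parameter Hill fit.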

[11] = target: M-phase phosphoprotein 8 (Homo sapiens) (UniProt Q99549); test: qHTS Validation Assay for Inhibitors for MPP8 Chromodomain Interactions with Methylated Histone Tails (AID 488949);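 further: AlphaScreen signal from MPP8 chromodomain bound to biotinylated H3K9me3 peptide; top concentration of the series differs between compounds; nearly all actives have a fitted effect of over 55% in size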
Summary of the method: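 AlphaScreen proximity signal from streptavidin donor and Ni-chelate acceptor beads (10 ug/mL each) reported binding of MPP8 to trimethyl-K9 H3(1-18) peptide, both at 50 nM. The complex formed 30 min before a 30 min compound exposure at room temperature, in PBS pH 7.4.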

[12] = target: Chromobox protein homolog 1 (Homo sapiens) (UniProt P83916); test: qHTS Validation Assay for Inhibitors of HP1-beta Chromodomain Interactions with Methylated Histone Tails (AID 488953);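 further: loss of AlphaScreen luminescence from HP1-beta binding biotinylated H3K9me3 peptide; series mostly up to about 110 µM; nearly all actives have a fitted effect of over 50% in size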
Summary of the method: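 Compounds pinned into a preassembled complex of HP1-beta and trimethyl-K9 histone H3(1-18) biotin peptide (50 nM each; PBS pH 7.4, 0.01% Tween-20). After 30 min, bead-based AlphaScreen detection followed.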

[13] = target: Methanococcus maripaludis chaperonin (MmCpn) (UniProt Q6LX38); test: High-Throughput Screening for Modulators of Cytosolic Chaperonin Activity: MmCpn Primary Screen (AID 488978);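 further: 50 nM MmCpn enzyme hydrolysing 30 µM ATP at 37 °C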
Summary of the method: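 ATPase activity of 50 nM MmCpn was assayed with 30 uM ATP, 10 minutes at 37C, after a 5 min compound preincubation at room temperature. ADP production was read as HTRF emission at 590 and 665 nm.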

[14] = target: Transient receptor potential cation channel subfamily V member 1 (Homo sapiens) (UniProt Q8NER1); test: HTS Assay for Compounds that Act as Enhancers of the Vanilloid Receptor 1 (AID 488979)
Summary of the method: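 TRPV1 cells loaded with Fluo-8 calcium dye; compound added and Ca2+ signal (ex 480/em 520 nm) followed 3 min, then capsaicin at EC20 added and read 2 more min to detect enhancement.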

[15] = target: Thyrotropin receptor (Homo sapiens) (UniProt P16473); test: qHTS Assay for Antagonists of the Thyroid Stimulating Hormone Receptor (AID 488980); further: series mostly up to about 58 µM
Summary of the method: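 Inhibition of cAMP raised by EC80 TSH (4 nM final) was read by HTRF, with lysate cAMP competing against cAMP-d2 for cryptate antibody after 30 min at room temperature. The cells were transfected HEK293 held in phosphodiesterase inhibitor RO 20-1724 at 70 uM.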

[16] = target: D(1A) dopamine receptor (Homo sapiens) (UniProt P21728); test: HTS Assay for Allosteric Agonists of the Human D1 Dopamine Receptor: Primary Screen for Agonists (AID 488981)
Summary of the method: (§1)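 Tetracycline-induced HEK293 Trex D1 cells with forced coupling to calcium, loaded with no-wash calcium dye; kinetic fluorescence read 180 s after compound addition for agonism, then a further 180 s after an EC20 dopamine challenge for potentiation.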

[17] = target: D(1A) dopamine receptor (Homo sapiens) (UniProt P21728); test: HTS Assay for Allosteric Agonists of the Human D1 Dopamine Receptor: Primary Screen for Antagonists (AID 488983);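 further: calcium flux response to an EC80 dopamine challenge measured with no-wash dye; nearly all actives have a fitted effect of over 65% in size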
Summary of the method: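 In this primary screen, compounds are applied to calcium-dye-loaded HEK293 T-REx cells with force-coupled D1 expression induced overnight at 30 C. An EC80 of dopamine follows the 180 s compound phase, and calcium is monitored for a further 180 s.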

[18] = target: ATP-dependent 6-phosphofructokinase (Trypanosoma brucei brucei) (UniProt O15648); test: qHTS Validation Assay to Find Inhibitors of T. brucei phosphofructokinase (AID 485368); details: outcome: dose series up to 57.5 µM
Summary of the method: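 PFK-generated ADP was measured after 45 min at room temperature using ADP-Glo. The reaction contained 0.5 mM F6P and 0.1 mM ATP.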

[19] = Cytometry Cell-Based qHTS for Inhibitors of the mTORC1 Signaling Pathway in MEF cells (AID 2668);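 further: Tsc2-/- p53-/- mouse embryonic fibroblasts stably re-expressing wild-type Tsc2; percent cells positive for phospho-rpS6 Ser235/236 relative to propidium iodide stain; series mostly up to about 38 µM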
Summary of the method: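 Phospho-rpS6 (Ser235/236) immunofluorescence over PI signal, scored as % positive cells using thresholds from 7.5 nM rapamycin and DMSO wells, after 24 h compound exposure of WT-Tsc2-rescued Tsc2-/-, p53-/- MEFs. PI cell count recorded for viability.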

[20] = target: D(1A) dopamine receptor (Homo sapiens) (UniProt P21728); test: HTS Assay for Allosteric Agonists of the Human D1 Dopamine Receptor: Primary Screen for Potentiators (AID 488982)
Summary of the method: as §1

Measured: Potency

Chain of ATP-dependent 6-phosphofructokinase (Trypanosoma brucei brucei) (O15648 whole entry, looked up): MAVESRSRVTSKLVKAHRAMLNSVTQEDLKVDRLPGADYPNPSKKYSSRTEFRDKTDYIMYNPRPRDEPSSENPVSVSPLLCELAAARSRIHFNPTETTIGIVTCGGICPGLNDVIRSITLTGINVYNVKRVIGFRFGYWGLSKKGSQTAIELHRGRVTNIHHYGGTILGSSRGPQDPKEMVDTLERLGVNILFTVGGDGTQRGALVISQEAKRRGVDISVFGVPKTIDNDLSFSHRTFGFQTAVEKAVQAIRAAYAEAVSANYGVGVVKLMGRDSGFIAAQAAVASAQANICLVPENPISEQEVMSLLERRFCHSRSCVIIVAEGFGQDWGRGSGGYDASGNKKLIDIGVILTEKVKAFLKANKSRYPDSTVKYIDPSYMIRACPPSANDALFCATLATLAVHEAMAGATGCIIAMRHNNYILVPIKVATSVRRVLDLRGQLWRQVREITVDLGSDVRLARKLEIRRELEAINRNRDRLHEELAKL
Chain of M-phase phosphoprotein 8 (Homo sapiens) (Q99549 whole entry, looked up): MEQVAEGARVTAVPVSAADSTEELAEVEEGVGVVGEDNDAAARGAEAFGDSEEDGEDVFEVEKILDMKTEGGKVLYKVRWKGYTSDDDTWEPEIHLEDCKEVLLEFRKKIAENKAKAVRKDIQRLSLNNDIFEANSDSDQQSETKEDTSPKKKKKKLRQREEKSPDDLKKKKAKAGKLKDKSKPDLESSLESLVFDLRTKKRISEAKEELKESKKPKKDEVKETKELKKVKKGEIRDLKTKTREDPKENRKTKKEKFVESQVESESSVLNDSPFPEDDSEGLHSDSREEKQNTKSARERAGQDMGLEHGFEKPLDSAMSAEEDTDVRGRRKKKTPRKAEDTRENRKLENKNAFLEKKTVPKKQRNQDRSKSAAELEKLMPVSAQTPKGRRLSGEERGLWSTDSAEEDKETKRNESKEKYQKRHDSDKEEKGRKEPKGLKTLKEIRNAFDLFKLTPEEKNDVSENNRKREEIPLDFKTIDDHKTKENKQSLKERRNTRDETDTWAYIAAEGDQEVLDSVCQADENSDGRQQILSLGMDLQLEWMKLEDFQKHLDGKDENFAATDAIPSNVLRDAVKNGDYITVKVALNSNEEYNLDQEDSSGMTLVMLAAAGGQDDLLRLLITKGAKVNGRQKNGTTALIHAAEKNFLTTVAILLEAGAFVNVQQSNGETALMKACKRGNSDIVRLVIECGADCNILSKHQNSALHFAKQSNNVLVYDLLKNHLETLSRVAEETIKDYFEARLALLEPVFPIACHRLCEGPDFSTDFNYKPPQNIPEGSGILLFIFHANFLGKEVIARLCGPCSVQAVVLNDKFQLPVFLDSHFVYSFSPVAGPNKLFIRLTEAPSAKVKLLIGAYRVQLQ
Chain of Tumor susceptibility gene 101 protein (Homo sapiens) (Q99816 whole entry, looked up, the tested form may be a part): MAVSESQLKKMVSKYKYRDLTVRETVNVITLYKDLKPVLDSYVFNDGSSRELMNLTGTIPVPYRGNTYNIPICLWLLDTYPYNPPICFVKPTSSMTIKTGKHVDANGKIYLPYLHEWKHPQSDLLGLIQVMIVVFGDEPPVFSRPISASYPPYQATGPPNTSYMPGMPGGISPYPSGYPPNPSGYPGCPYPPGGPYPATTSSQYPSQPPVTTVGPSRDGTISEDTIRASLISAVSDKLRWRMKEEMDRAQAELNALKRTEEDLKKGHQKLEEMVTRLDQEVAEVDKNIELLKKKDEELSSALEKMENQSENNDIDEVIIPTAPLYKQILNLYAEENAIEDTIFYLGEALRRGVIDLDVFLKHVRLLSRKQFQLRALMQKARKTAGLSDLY
Chain of Beta-2 adrenergic receptor (Homo sapiens) (P07550 whole entry, looked up): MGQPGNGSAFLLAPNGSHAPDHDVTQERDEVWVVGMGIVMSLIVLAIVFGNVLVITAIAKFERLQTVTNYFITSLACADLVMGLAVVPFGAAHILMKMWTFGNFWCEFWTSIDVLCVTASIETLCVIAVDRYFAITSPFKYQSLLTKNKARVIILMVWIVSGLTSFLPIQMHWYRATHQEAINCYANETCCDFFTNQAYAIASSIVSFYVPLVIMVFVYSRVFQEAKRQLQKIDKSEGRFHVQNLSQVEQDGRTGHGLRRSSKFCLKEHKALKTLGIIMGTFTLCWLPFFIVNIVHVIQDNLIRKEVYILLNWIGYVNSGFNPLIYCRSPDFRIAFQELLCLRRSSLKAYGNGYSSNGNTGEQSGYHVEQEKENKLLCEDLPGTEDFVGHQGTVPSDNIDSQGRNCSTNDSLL
Chain of DNA polymerase III PolC-type (Bacillus subtilis (strain 168)) (P13267 whole entry, looked up): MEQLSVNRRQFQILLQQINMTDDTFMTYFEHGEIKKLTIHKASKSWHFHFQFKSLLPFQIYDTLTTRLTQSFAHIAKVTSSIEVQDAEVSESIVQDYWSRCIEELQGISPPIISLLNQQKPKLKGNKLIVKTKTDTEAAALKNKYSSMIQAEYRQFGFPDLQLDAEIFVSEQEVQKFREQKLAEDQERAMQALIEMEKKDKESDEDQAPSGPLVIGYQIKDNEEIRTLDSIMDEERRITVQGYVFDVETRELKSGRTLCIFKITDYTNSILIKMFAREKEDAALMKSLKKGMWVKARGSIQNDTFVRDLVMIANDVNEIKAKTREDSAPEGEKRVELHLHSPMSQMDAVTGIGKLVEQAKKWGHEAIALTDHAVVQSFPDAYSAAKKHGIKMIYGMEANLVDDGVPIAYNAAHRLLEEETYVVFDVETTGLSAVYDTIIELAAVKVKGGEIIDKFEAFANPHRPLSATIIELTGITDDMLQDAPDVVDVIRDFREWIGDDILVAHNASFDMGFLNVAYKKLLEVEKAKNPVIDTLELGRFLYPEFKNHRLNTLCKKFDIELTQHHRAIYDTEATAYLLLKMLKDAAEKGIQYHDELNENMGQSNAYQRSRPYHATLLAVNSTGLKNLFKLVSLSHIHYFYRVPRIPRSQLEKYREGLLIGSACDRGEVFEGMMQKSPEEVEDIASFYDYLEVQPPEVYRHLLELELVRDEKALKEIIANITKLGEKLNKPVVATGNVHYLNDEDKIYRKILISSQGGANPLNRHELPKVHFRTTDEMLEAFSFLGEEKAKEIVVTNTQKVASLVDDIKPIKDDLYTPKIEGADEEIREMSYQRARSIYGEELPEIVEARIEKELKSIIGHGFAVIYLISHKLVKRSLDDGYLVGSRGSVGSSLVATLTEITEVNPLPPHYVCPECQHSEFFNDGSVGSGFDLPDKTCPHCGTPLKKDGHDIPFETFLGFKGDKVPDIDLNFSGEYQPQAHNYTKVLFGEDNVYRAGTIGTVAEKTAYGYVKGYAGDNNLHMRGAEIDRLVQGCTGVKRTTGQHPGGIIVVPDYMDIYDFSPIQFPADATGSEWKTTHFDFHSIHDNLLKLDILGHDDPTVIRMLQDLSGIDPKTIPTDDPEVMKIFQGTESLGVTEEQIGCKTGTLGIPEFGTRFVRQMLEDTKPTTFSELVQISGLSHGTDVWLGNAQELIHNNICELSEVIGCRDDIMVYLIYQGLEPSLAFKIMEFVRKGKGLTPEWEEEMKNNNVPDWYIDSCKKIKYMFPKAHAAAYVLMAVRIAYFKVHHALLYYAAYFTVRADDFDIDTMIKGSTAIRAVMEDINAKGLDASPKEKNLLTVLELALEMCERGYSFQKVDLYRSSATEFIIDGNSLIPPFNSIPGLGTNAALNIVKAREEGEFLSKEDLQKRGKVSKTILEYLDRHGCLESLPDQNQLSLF
Chain of Transient receptor potential cation channel subfamily V member 1 (Homo sapiens) (Q8NER1 whole entry, looked up): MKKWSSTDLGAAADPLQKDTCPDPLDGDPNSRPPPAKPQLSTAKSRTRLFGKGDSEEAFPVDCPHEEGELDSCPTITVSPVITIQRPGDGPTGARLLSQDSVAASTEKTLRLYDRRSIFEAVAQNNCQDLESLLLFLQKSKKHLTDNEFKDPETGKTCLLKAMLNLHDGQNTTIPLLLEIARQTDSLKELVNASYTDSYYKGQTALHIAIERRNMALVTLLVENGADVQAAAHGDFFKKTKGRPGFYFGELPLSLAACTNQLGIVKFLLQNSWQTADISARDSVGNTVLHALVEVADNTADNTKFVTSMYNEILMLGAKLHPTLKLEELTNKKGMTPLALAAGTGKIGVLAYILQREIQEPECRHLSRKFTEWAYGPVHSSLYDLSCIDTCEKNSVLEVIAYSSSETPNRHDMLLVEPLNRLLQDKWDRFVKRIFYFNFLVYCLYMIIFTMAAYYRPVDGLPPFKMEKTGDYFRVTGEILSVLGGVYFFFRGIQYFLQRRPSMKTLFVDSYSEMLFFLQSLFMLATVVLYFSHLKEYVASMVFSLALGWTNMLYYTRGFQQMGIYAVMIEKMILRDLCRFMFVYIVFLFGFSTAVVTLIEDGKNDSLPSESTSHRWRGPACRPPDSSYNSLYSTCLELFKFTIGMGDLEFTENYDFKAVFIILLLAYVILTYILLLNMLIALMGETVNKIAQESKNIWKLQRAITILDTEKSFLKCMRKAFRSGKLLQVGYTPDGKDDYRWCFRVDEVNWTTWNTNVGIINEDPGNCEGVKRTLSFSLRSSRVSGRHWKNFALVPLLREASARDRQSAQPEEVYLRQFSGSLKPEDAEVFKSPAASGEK
Chain of Thioredoxin reductase 1, cytoplasmic (Rattus norvegicus) (O89049 whole entry, looked up): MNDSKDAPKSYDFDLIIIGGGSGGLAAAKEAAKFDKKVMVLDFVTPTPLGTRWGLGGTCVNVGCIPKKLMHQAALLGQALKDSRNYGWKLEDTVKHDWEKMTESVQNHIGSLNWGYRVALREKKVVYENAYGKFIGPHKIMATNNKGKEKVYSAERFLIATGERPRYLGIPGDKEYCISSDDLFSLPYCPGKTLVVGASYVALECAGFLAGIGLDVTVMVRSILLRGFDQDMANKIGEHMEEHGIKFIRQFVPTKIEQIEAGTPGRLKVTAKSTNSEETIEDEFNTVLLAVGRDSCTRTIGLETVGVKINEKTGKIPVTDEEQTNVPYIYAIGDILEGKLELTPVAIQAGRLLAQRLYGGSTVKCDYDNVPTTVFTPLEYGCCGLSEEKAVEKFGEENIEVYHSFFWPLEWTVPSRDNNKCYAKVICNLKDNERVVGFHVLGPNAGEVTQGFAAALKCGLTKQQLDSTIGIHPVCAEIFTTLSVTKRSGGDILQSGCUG

Cc1[nH]c(=O)c(C#N)cc1-c1ccncc1
inactive: [1] | [2] | [3] | [4] | [5] | [6] | [7] | [8] | [9] | [10] | [11] | [12] | [13] | [14] | [15] | [16] | [17]

Cc1ccc(N(CC2=NCCN2)c2cccc(O)c2)cc1
inactive: [2] | [3] | [4] | [5] | [6] | [7] | [18] | [8] | [9] | [10] | [11] | [13] | [14] | [15] | [16]

CC(C[N+](C)(C)C)OC(N)=O (stereo unspecified)
inactive: [2] | [3] | [4] | [5] | [6] | [7] | [18] | [8] | [9] | [10] | [11] | [12] | [13] | [14] | [16] | [17]

O=NN(CCCl)C(=O)NCCCl
inactive: [2] | [3] | [4] | [5] | [6] | [7] | [18] | [8] | [9] | [10] | [11] | [12] | [13] | [14] | [15] | [16] | [17]

CNC[C@H](O)c1cccc(O)c1
inactive: [2] | [3] | [4] | [5] | [6] | [7] | [18] | [8] | [9] | [10] | [11] | [12] | [13] | [14] | [15] | [16]

CCn1cc(C(=O)O)c(=O)c2cc(F)c(N3CCNC(C)C3)c(F)c21 (stereo unspecified)
inactive: [2] | [3] | [4] | [5] | [6] | [7] | [18] | [8] | [9] | [10] | [11] | [12] | [13] | [14] | [15] | [16] | [17]

O=c1[nH]cnc2[nH]ncc12
inactive: [2] | [3] | [4] | [5] | [6] | [7] | [18] | [8] | [9] | [10] | [11] | [12] | [13] | [14] | [16] | [17]

CC(=O)Oc1ccccc1C(=O)O
inactive: [1] | [2] | [3] | [4] | [5] | [6] | [7] | [18] | [8] | [9] | [10] | [11] | [12] | [13] | [14] | [15] | [16] | [17]

NC(N)=NC(=O)c1nc(Cl)c(N)nc1N
inactive: [19] | [2] | [3] | [4] | [5] | [7] | [18] | [9] | [11] | [12] | [13] | [14] | [15] | [16] | [17]

NC(=O)c1cnccn1
inactive: [2] | [3] | [4] | [5] | [6] | [7] | [18] | [8] | [9] | [10] | [11] | [12] | [13] | [14] | [16] | [17]

Nc1nc2c(ncn2COCCO)c(=O)[nH]1
inactive: [1] | [2] | [4] | [5] | [6] | [7] | [18] | [9] | [11] | [12] | [13] | [15] | [16] | [20] | [17]

Clc1cccc(Cl)c1NC1=NCCN1
inactive: [2] | [3] | [4] | [5] | [6] | [7] | [18] | [8] | [9] | [10] | [11] | [12] | [13] | [14] | [15] | [16] | [20] | [17]
